From the supplement of paper PMC11417369
The full ranking holds about 25,000 sequences; the median of “ln(normalized median fluorescence intensity)” is about 9.7, and the highest 2% start at about 11. For the sample, the highest values were picked, then their nearest neighbours and some sequences at random.

System: PfAP2-HC AP2 domain (GST-tagged)
Test: gcPBM binding intensity (ln(normalized median fluorescence intensity)); higher = stronger DNA binding
Outline: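 Probes on an Agilent 4 × 180k array were primer-extended, double-stranded and 36 bp long, taken from intergenic genomic regions, with negative controls added. GST-tagged P. falciparum DNA-binding domains from E. coli, about 25 μg on average, were applied to the array for 1 h in 1× PBS containing 1% milk, 0.2 mg/ml BSA, 0.5% salmon testes DNA and 0.03% Triton X-100. Binding intensity, obtained after Alexa488 anti-GST antibody detection and a 488 nm scan, is the highest Masliner-normalised natural-log median intensity across replicate spots of either probe orientation.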

| Sequence | gcPBM binding intensity (ln) |
| --- | --- |
| TTTTTTACATCCATAAAACTTTTTCTCTTTTAAAAT [CACACA_negctrl_site1745] | 9.43 |
| AGGGTTACAAGAGGAACACACAAAAAAATAAATAAA [CACACA_site1436] | 10 |
| GTGATTAATATATACACACATACATATATATATATA [CACACA_site2817] | 9.81 |
| AATATATACATATATACACACACATATATATATATA [CACACA_site8907] | 10.2 |
| TTAATATAAGCAAATACACACACACCGATATATATA [CACACA_site9269] | 11.1 |
| AAGGAAAAACCATTCGCACACACACCGAATATATAA [CACACA_site8403] | 10.2 |
| ATGTTACACAGACACACACACATAAAAAAACAAAAA [CACACA_site7516] | 10.4 |
| CACATACACATACAAACACACATTATATATATATAT [CACACA_site8460] | 10.4 |
| TGATTATACGCACGCGCACACACAACCAAAAAAAAA [CACACA_site3537] | 10.2 |
| TAAATAAAAAAACACACACACATATATATATATATA [CACACA_site2269] | 11.4 |
| ATAAAGAAATAAAGTTGTACATTATATATATATATA [XGTACX_site7729] | 9.61 |
| TATCTCATAGTATACACACACACACCCACCCATATA [CACACA_site1739] | 10.7 |
| TTATATATAGATCACACACACACACCGGTTTTAAAA [CACACA_site4220] | 11.2 |
| GGAATAATATAAAACACACACATAAATATAAATATA [CACACA_site3376] | 10.7 |
| TAAGATATAAAAAATGTGCACATTAAAGTATTAATT | 9.86 |
| TATAAAGACACGTACACACACTAAGTATATCCAATA [CACACA_site6855] | 10.5 |
| CGAAAGAAAAAAAGCACACACAGTTTTGAGCAATGA [CACACA_site2109] | 10.1 |
| TTTGGCTAGTTAGGCCGTACATGTAAATAATATATA [XGTACX_site1138] | 9.47 |
| AGCACACGCAGACACACACACACACGCACACGCACA [CACACA_site6306] | 11.6 |
| TATTTCGTAATTTAATAATATACAAGAAATATATAT [XGTACX_negctrl_site143] | 9.4 |
| TAAATCCGCAGGCACACACACATATTAATAAAAAAA [CACACA_site3991] | 10.8 |

| Sequence | gcPBM binding intensity (ln) |
| --- | --- |
| CACAAAGACACAAACACACACACACCCACATACATA [CACACA_site452] | 10.5 |
| TTATTAAGTAAATCACATTTAATTTTTTTTTTTTTT [CACACA_negctrl_site1280] | 9.27 |
| AAGGTAAACAGACACACACACATACAAAAAAAAAAA [CACACA_site3768] | 10.8 |
| TAAAATAACTCACAAAGTACAAAAATAAGCATATGA [XGTACX_site7046] | 9.79 |
| CACGCGCACGAACACACACACACACGCATATAAATA [CACACA_site7103] | 11 |
| TAAAATAAAACAAACACACACACACCCCCACAAAAA [CACACA_site3850] | 10.8 |
| AACACATACAAACACACACACAAAAAAAAAAAAAAA [CACACA_site393] | 10.4 |
| AAAAAAAAAAAAAAAAGTACAAATTTAAAAATGTGT [XGTACX_site112] | 9.44 |
| AGACAGCGCACAAACACACAAACACCCACCCACATA [CACACA_site451] | 11.3 |
| ATATATATATATATGTGTACATATAAGATAGAAGAA [XGTACX_site3198] | 10.2 |
| AAAAAAAAAAAACACACACACACACCGACAAAATAT [CACACA_site8411] | 10.8 |
| AAGCATACATCAAGCACACACACACCCACAGAGACA [CACACA_site4362] | 10.5 |
| TTTTTTTAAAGAATTATCATAAAATGATTGCATCAT [XGTACX_negctrl_site141] | 9.34 |
| ACCATATAAATAAACACACACACACCGATATATATA [CACACA_site5310] | 10.6 |
| AAAAAAACACACACATATATATATATATATATATAT [GTGCAC_negctrl_site498] | 10.3 |
| TATATTATTTATAGTAGTACATAAAATATAAATATT [XGTACX_site4417] | 9.48 |
| TCTTCCATTTTTATTACACACATAAATATGAAATCG [CACACA_site3471] | 9.74 |
| TGTCATGATACATACACACACATACCCATACCCATA [CACACA_site5211] | 10.6 |
| TACATCTGTAATGTGTGTACATATATGTATATATTT [XGTACX_site1805] | 9.87 |
| TTAAATAAAAAAATAACACACATATAAATCTATATG [CACACA_site7482] | 9.75 |
| AAAGGTAAATGTAAATAAATAAATAATAAATATATA [GTGCAC_negctrl_site681] | 9.77 |

| Sequence | gcPBM binding intensity (ln) |
| --- | --- |
| ACACAAAAAATAAAAATATATATATATTATATATAT [CACACA_negctrl_site1489] | 9.75 |
| TTTATTTATTAATACACACACACACCCCCACAAAAT [CACACA_site240] | 11.4 |
| GAATAATATGGACATACACACATATACATACAGATA [CACACA_site5200] | 10.5 |
| ACAAAAAAAAAAAAAATACACACACATAAAAAAAAA [TGCATGCA_negctrl_site333] | 10.2 |
| TATTAATTTTTTTTTTTTTTTTTTTTTTTTTTTTTT [CACACA_negctrl_site1329] | 9.26 |
| CAATCAAATAGACACACACACACCTAAACATAAAAG [CACACA_site7322] | 11.1 |
| AAAAAAAAAAAAAACACACACACAAAATAAACAAAC [CACACA_site2720] | 10.8 |
| TATTTTGTCATAGAACGTACTTATAAATATTTTTTT [XGTACX_site8424] | 9.5 |
| AAGAAATATTTATACACACACACAAACATATATATA [CACACA_site1912] | 10.5 |
| CCCCCCCACGGACACACACACATACATACCACATAT [CACACA_site5303] | 11.3 |
| GTTATAGAAGCATTCACACACACACGGACATACACA [CACACA_site6801] | 10.7 |
| AAAAAAAACATACATACACACACATAAATATATATA [CACACA_site8864] | 11.4 |
| AAAATCTATATTAACACACACACAAAAAAAAAAAAA [CACACA_site6738] | 10.6 |
| ATATATATTTATATATGTACATATTTTTGTGTATTT [XGTACX_site1183] | 9.93 |
| ATATAGAAAATGCATACACACTTTATAAATATATTT [CACACA_site6553] | 9.82 |
| TTTTTTTTAATTGTGATACGTATATTATTTAATGAT [CACACA_negctrl_site38] | 9.59 |
| TATACAGACAGACACACACACATATATATATATATA [CACACA_site1734] | 10.2 |
| TACATATTTATATACACACACACACGGATATTTATA [CACACA_site7239] | 11 |
| AACACCCATGGACACACACACATATATATATATATA [CACACA_site5809] | 10.4 |
| TATAATTATATAAATTGTACATAAAAAGTTTTTACT [XGTACX_site3621] | 9.45 |
| CAAAAAATGAAACACACACACACACCCATAAATAAA [CACACA_site1231] | 10.8 |
